KCNQ2 inh – rat KCNQ2 potassium channel inhibitors, primary screen, cell-based, CHO-K1, FluxOR thallium flux, B-score | B-score at 10 µM | AID 2156, 2009 | Potassium voltage-gated channel subfamily KQT member 2 (Rattus norvegicus), O88943 | 20 min; active compounds read low | 310,000 tested, 1.1% active;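 active = fluorescence ratio B-score at most minus 3 library SDs, with starting brightness B-score within 2 library SDs, cut at about -5.5 in these data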
Target sequence (O88943 whole entry, looked up): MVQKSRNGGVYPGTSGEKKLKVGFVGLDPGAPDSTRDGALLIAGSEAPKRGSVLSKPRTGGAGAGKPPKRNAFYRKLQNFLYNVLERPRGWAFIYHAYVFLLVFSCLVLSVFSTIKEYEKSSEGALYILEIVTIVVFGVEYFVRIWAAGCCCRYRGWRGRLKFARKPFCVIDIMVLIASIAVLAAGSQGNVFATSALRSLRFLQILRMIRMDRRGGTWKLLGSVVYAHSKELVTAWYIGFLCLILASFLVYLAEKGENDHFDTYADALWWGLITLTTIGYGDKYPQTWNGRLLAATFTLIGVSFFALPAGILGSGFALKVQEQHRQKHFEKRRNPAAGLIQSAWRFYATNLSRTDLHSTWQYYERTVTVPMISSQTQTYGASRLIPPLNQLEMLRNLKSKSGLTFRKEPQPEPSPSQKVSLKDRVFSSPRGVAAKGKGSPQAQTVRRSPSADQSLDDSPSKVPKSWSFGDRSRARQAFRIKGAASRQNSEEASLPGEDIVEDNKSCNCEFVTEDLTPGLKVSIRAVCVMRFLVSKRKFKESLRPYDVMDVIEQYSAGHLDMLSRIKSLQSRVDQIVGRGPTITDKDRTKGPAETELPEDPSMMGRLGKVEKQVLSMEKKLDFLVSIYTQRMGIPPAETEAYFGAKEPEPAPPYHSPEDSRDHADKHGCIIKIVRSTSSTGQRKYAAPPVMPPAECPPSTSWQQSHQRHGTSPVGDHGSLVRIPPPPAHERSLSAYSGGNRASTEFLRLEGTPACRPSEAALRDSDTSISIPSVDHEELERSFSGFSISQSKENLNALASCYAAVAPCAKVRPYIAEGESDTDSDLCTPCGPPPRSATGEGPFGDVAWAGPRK
KCNQ2 pot – potentiators of rat KCNQ2 potassium channel. Potassium voltage-gated channel subfamily KQT member 2 (Rattus norvegicus), O88943. CHO-K1 KCNQ2, FluxOR thallium flux fluorescence; active compounds read high. B-score at 10 µM. 310,000 tested, 0.54% active. AID 2239, 2010;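 active = fluorescence ratio B-score at least 3 SD of library B-scores, with initial fluorescence B-score within 3 of them, cut at about 5.3 in these data; same plate scores as AID 2156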;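 note: B-score of peak minus minimum over baseline fluorescence ratio after K+ and Tl+ stimulus; positive B-score means potentiation of KCNQ2 with more thallium influx and brighter signal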
An asterisk follows results filed as active; i = inactive; / = no result given. Only some compounds are listed: those with a hit (about 1.6% of all), similar ones and a draw of the others.

SMILES	KCNQ2 inh	KCNQ2 pot
COc1ccccc1N1CCN(C(=O)c2cc3c(s2)-c2ccccc2OC3)CC1	i	/
COc1ccc2nc(NCc3ccccc3)[nH]c2c1	i	0.44
COc1ccc(OC)c(CNC(=O)C2CCC(=O)N2C(C)C)c1 (stereo unspecified)	i	/
CCOC(=O)c1sc(NC(=O)COC(=O)C(CCSC)NC(C)=O)nc1C (stereo unspecified)	i	/
COc1cc(OC)cc(C(=O)Nc2nc(CC(=O)NC(C)c3ccccc3)cs2)c1 (stereo unspecified)	-6.3*	-6.3
O=C(N/C(=C\c1ccc(Br)cc1)C(=O)N1CCOCC1)c1ccc([N+](=O)[O-])cc1	-5.9*	-5.9
CC(C)(C)c1nc(SCC(=O)NNC(=O)c2ccccc2)c2ccccc2n1	i	/
CN(c1ccc([N+](=O)[O-])cc1/C=N/NC(=O)COc1ccccc1)C1CCCCC1	i	/
Cc1ccc(S(=O)(=O)N2CCOCC2)cc1NC(=O)COc1cccc(Oc2ccccc2)c1	i	/
COC(=O)C1CCCN1C(=O)COc1ccc(Cl)cc1Br (stereo unspecified)	i	15*
COc1ccc(C(=O)NC(C)c2nnc(SCC(=O)Nc3nc4ccccc4s3)n2C)cc1 (stereo unspecified)	i	0.7
COc1ccc(NC(=O)CCn2cccc2)cc1	i	0.3
CC1=C(C)C(=O)C(CCCCC#CCCCC#CCO)=C(C)C1=O	-6.8*	-6.8
COC(=O)C/C=C/[C@@H](C)[C@@H](/C=N/OC[C@H]1O[C@H](c2ccccc2)C=C[C@@H]1Oc1ccc(OC)cc1)OC	-6.9*	-6.9
Cc1cc(C)c(NC(=O)c2ccc(CNS(=O)(=O)c3cc(C(F)(F)F)ccc3Cl)cc2)c(C)c1	i	/
Cc1noc(C)c1COc1ccc(C(=O)NCc2ccccn2)cc1	i	/
COc1ccc(-c2cc(C(=O)N(C)CCc3ccc(OC)c(OC)c3)c3ccccc3n2)cc1	-5.6*	-5.6
O=C(COC(=O)c1ccc(Sc2ccccc2)c([N+](=O)[O-])c1)NC1CCCc2ccccc21 (stereo unspecified)	-6.9*	-6.9
c1ccc(Nc2nc(-c3ccccn3)cs2)cc1	i	0.81
O=S(=O)(c1ccc2nc(N3CCN(c4ccccc4)CC3)ccc2c1)N1CCCCC1	i	0.04
CCn1c(COc2cccc(OC)c2)nnc1SCC(=O)Nc1ccccc1C(=O)OC	-5.7*	-5.7
Cc1ccc(NC(=O)NCCN2CCCCC2)cc1C	i	0.73
O=C(Nc1ccccc1F)C(=Cc1sc(N2CCOCC2)nc1-c1ccccc1)C(=O)Nc1ccccc1F	-6.5*	-6.5
CCc1nc(SCC(=O)Nc2ccccc2OC)c2c(C)c(C)sc2n1	-5.8*	-5.8
O=C(CN1C(=O)C2C3c4ccccc4C(c4ccccc43)C2C1=O)Nc1ccccc1C(=O)O (stereo unspecified)	i	/
SMILES	KCNQ2 inh	KCNQ2 pot
CC1(C)Cc2ccccc2-c2nc(NN)[nH]c(=O)c21	i	/
Cc1cc(C)cc(OCC(=O)OCC(=O)N(CC(C)C)c2c(N)n(Cc3ccccc3)c(=O)[nH]c2=O)c1	i	0.04
Cc1cccc(NC(=O)C(Cc2ccccc2)n2cccc2)c1 (stereo unspecified)	-5.7*	-5.7
CN(CCOc1ccc(Cl)cc1)C(=O)c1cc(-c2ccco2)nc2ccccc12	-13*	-13
Cc1cc(C(=O)NC2CCCN(Cc3ccccc3F)C2)n[nH]1 (stereo unspecified)	i	/
O=C(Cn1nnc(-c2ccccc2)n1)N/N=C/c1ccco1	i	1.9
CCOc1ccc2[nH]c(=O)c(CN(CCO)C(=O)c3ccc(F)cc3)cc2c1	i	/
Cn1c(=O)c2c(ncn2CCOc2cccc(Br)c2)n(C)c1=O	i	0.36
COc1cc2c(c3oc(-c4ccccc4)cc(=O)c13)C=CC(C)(C)O2	-6*	-6
COc1ccc(CC(=O)NCc2nnc(SCCOc3ccccc3)n2C)cc1	i	/
CCc1nc2ccccc2c(C(=O)OCC(=O)N2CC(C)OC(C)C2)c1C (stereo unspecified)	i	0.19
O=C(Nc1ncccn1)c1cc(-c2cccc(Br)c2)nc2ccccc12	i	/
CC(C)CNC(=O)COC(=O)C1c2ccccc2Oc2ccccc21	i	0.37
O=C(NCc1ccc(Cl)cc1Cl)C1CC(=O)N(Cc2ccccc2)C1 (stereo unspecified)	i	2.2
O=C(OCC#CCSc1nnc(-c2cccc3ccccc23)o1)c1cccs1	-5.8*	-5.8
CCCS(=O)(=O)N1CCCC(c2nc(-c3cccc(OC)c3)no2)C1 (stereo unspecified)	i	/
COc1ccc(OCC(O)CN2CCc3ccccc3C2)cc1 (stereo unspecified)	i	0.26
CC(=O)SC(C[N+](=O)[O-])c1cn(C(C)=O)c2ccccc12 (stereo unspecified)	-5.6*	-5.6
COc1cccc(CNc2ccc3[nH]c(=O)[nH]c3c2)c1OCc1ccc(F)cc1	i	4.1
CCCCN(C(=O)C1CC(=O)N(CCc2ccc(OC)c(OC)c2)C1)c1c(N)n(CCCC)c(=O)[nH]c1=O (stereo unspecified)	i	/
O=C1NCCCc2c1oc1ccc(O)cc21	i	0.28
CNC(=O)CSc1nc2ccccc2c(=O)n1CCc1ccccc1	i	0.68
COc1ccc([C@H]2[C@H](C(=O)OC(C)(C)C)N3N=Cc4ccccc4C3C23C(=O)c2ccccc2C3=O)cc1OC (stereo partly specified)	i	/
COc1ccc(C(CNC(=O)c2oc3cc(C)c(Cl)cc3c2C)N2CCCCC2)cc1 (stereo unspecified)	-5.8*	-5.8
Cn1c(=O)c(=O)n(C)c2cc(S(=O)(=O)CCC(=O)Nc3c(F)c(F)c(F)c(F)c3F)ccc21	i	2.9
SMILES	KCNQ2 inh	KCNQ2 pot
O=C(Nc1ccccn1)C(F)(F)C(F)(F)C(F)(F)C(F)(F)C(=O)Nc1ccccn1	i	0.51
Cc1ccccc1-c1nc(CN2CCC(C(=O)NCCCN3CC(C)CC(C)C3)CC2)c(C)o1 (stereo unspecified)	i	/
Cc1ccccc1NC(=O)c1c(C)nc(SCC(=O)OCc2ccccc2)c(C#N)c1-c1ccc(F)cc1	-7*	-7
CCOc1ccc(C(C(=O)NCC2CCCO2)N(Cc2cccnc2)C(=O)c2snc(C(N)=O)c2N)cc1 (stereo unspecified)	i	1
Cc1nn(C)cc1NC(=O)CC12CC3CC(CC(C3)C1)C2	i	2.1
O=C(NNC1=Nc2cccc3cccc1c23)c1ccc(Br)cc1	i	0.32
CCC(C)(C)n1nnnc1C(c1cccc(C#N)c1)N1CCN(c2cc(C)ccc2C)CC1 (stereo unspecified)	-5.8*	-5.8
COc1ccc(C(CCNCc2ccc(F)cc2)c2ccc(F)cc2)cc1 (stereo unspecified)	-7.2*	-7.2
Cc1sc(NC(=O)COc2ccccc2)c(C#N)c1-c1ccccc1	i	/
COc1ccc(-c2ccccc2)cc1NCc1ccc(OC)c(OC)c1	i	0.24
CC(=O)c1cccc(OCC(O)CNCCc2ccc(Cl)cc2)c1 (stereo unspecified)	i	0.27
Cc1ccccc1CN1CCN(Cc2ccccc2C(F)(F)F)CC1	i	/
CCOc1ccc(CCn2c(-c3ccco3)nc3ccccc3c2=O)cc1OCC	-6.9*	-6.9
COc1ccc(CCNC(=O)CN2C(=O)COc3ccc(S(=O)(=O)N4CCOCC4)cc32)cc1OC	i	/
CC(=O)c1cccc(NC(=O)C(OC(=O)c2cccc(S(=O)(=O)N(C)c3ccccc3)c2)c2ccccc2)c1 (stereo unspecified)	-5.5*	-5.5
O=C(O)c1ccc(COc2c(F)c(F)cc(F)c2F)cc1	-9*	-9
CCN1CCN(CCNC(=O)c2ccc(/C=C3/Sc4ccccc4N(Cc4cccc(Cl)c4)C3=O)cc2)CC1	i	/
COc1ccccc1N1CCN(C(=O)C(C)N(c2ccc(C)cc2)S(C)(=O)=O)CC1 (stereo unspecified)	i	/
Clc1cccc(CSc2nnc(-c3ccccn3)n2Cc2ccco2)c1	-6.7*	-6.7
COC(=O)C(C)Sc1nc2ccsc2c(=O)n1Cc1ccccc1 (stereo unspecified)	i	/

Assay outcomes as filed in PubChem BioAssay.
